Source: PubChem BioAssay (NCI)
Compounds without any hit were thinned out: in the full panel of roughly 83,000, 20% have a hit.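 96-well plates, one dose, 48 hours. Percent growth reported; active if below 10.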 Values without a mark were called inactive. The source made the active and inactive calls.

test system: DU-145 prostate; experiment: NCI-60 one-dose screen, 48 h (100 = growth as untreated, 0 = no growth, -100 = all killed); conditions: 10 µM unless noted

| SMILES | growth |
| --- | --- |
| CCc1ccc(-c2ccc(COc3ccc(CC4SC(=O)NC4=O)cc3)cc2)cc1 (stereo not given) | 88.8% |
| Cn1cc(-c2noc(-c3cn(C)c4ncc(F)cc34)n2)c2ccccc21 | 79.2% |
| Clc1ccc2nc(-c3ccc(-c4ccc(/C=N/NC5=NCCN5)cc4)s3)cn2c1 | 101% |
| CC(C)CCSc1nc(N)nc2nc[nH]c12 | 107% |

test system: K-562 leukemia; experiment: as above; conditions: 10 µM unless noted

| SMILES | growth |
| --- | --- |
| O=C(COc1cccc(/C=C2\Oc3ccccc3C2=O)c1)c1ccc([N+](=O)[O-])cc1 | 70.7% |
| CC[C@]12C=CCN3CC[C@@]4(c5ccc(OC)cc5N(C)[C@H]4[C@@](O)(C(=O)OC)[C@@H]1OC(=O)CCC(=O)N[C@H](Cc1c[nH]c4ccccc14)C(=O)OC)[C@@H]32 | 5.85% [100 µM] (active) |
| C=C(C)[C@@H]1CC[C@]2(C(N)=O)CC[C@]3(C)[C@H](CC[C@@H]4[C@@]5(C)C/C(=C/c6cccnc6)[C@H](O)C(C)(C)[C@@H]5CC[C@]43C)[C@@H]12 | 5.36% [100 µM] (active) |
| CSc1nc2sc3cc(Cl)c(Cl)cc3n2c(=N)c1C#N | 116% |
| COc1ccc(/C=C2\N=C(Nc3ccccc3)N(NC(=O)c3ccccn3)C2=O)cc1 | 81.1% |
| O=C(NCCCNC(=O)OCc1ccc2cccc(O)c2n1)OCc1ccc2cccc(O)c2n1 | 14.1% |
| COc1cc(C(=O)/C=C/c2c(-c3ccc(F)cc3)nc3sccn23)cc(OC)c1OC | 39.1% |
| CCCCCCCCCCCCNC(=S)N/N=C/c1ccccc1O | 61.2% |
| CCCc1cc2cc(-n3nc(C)c4c3CC(C)(C)CC4=O)cc(NC3CCSCC3)c2c(=O)[nH]1 | 19% |
| COc1ccc(-c2cc(-c3ccc(OC)c(OC)c3)nc(SCCCCCC(=O)NO)n2)cc1 | 26.1% |
| CCC(C)[C@H](NC(=O)NC(=O)NC(=O)CI)C(=O)OC (stereo not given in full) | 6.27% (active) |
| CCN(CC)c1ccc(/C=C/c2ccc3cc(C)ccc3[n+]2CC)cc1 | 6.51% (active) |
| N/C(=N\c1nc2ccccc2[nH]1)NC(=O)Cc1cccc2ccccc12 | 107% |
| CC1(C)CC[C@]2(C(N)=O)CC[C@]3(C)C(=CC[C@@H]4[C@@]5(C)C/C(=C/c6ccncc6)C(=O)C(C)(C)[C@@H]5CC[C@]43C)[C@@H]2C1 | 3.83% [100 µM] (active) |
| Cc1ccc(C2=C/C(=C/c3ccc(Br)cc3)C(=O)N2CCc2ccc(S(N)(=O)=O)cc2)cc1 | 88.6% |
| Cc1ccc(NCCN2CCCCC2)c2c(=O)c3ccccc3sc12 | 16.2% |

| SMILES | growth |
| --- | --- |
| CC1(C)CC(=O)c2c(ccc(C(=O)C[C@@H](N)CO)c2N)O1 | 25.9% |
| CCCCC1COc2cccc3c2N1C=C/C3=C\C(=O)n1ccc2ccccc21 (stereo not given) | 19.2% |
| CC(C)CSc1ncnc2nc[nH]c12 | 102% |
| CC1(C)CC[C@]2(C(=O)O)CC[C@]3(C)C(=CC[C@@H]4[C@@]5(C)C/C(=C/c6cccnc6)[C@H](O)C(C)(C)[C@@H]5CC[C@]43C)[C@@H]2C1 | 9.27% [100 µM] (active) |
| COc1ccc(C=C2c3ccccc3-c3ccccc32)cc1 | 18.8% |
| C#C[C@]1(O)CC[C@H]2[C@@H]3CC=C4c5nc(Nc6ccc(OC)cc6OC)sc5CC[C@]4(C)[C@H]3CC[C@@]21C | 6.12% (active) |
| CCOC(=O)c1nn(C2CCCCO2)c2ccc(NC(=O)CSc3nc4ccccc4c(=O)[nH]3)cc12 (stereo not given) | 99.4% |
| O=c1[nH]cnc2c1ccn2C1OC(CO)C(O)C1O (stereo not given) | 65.4% |
| CCOC(=O)C(=Cc1ccccc1[N+](=O)[O-])C(=O)OCC | 0.762% (active) |
| Cc1cc(C)c(S(=O)(=O)/N=c2/n(-c3ccccc3)nc3n2CCN3C2=NCCN2)c(C)c1 | 38.9% |
| COC(=O)c1cc2c(=O)[nH]cc3c2c(n1)CCC3 | 99.3% |
| Cn1cc(-c2noc(C(=O)c3cn(C)c4ncccc34)n2)c2ccccc21 | 76.1% |
| O=c1cc(-c2ccccc2)oc2cc(OCc3cn(Cc4ccc(F)cc4)nn3)cc(O)c12 | 109% [100 µM] |
| Cc1ccc(Cn2c(O)c(N=NC(=O)c3ccc(S(N)(=O)=O)cc3)c3ccccc32)cc1 | 99.2% |
| CC[C@]12C=CCN3CC[C@@]4(c5ccc(OC)cc5N(C)[C@H]4[C@@](O)(C(=O)OC)[C@@H]1OC(=O)CCC(=O)O[C@H]1CC[C@H]4[C@@H]5CCC6=CC(=O)CC[C@@H]6[C@H]5CC[C@]14C)[C@@H]32 | 7.54% [100 µM] (active) |
